Laboratory results taken from PubChem BioAssay AID1079 (Emory University Molecular Libraries Screening Center, 2008).
Potency and affinity values are given separately. Calls of active or inactive are those of the source.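 The calls were made as follows: active = fitted half-effect concentration IC50 at or below a set limit, with percent of control there 60 or less; inactive = the rest.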

Biological target: Estrogen receptor (Homo sapiens) (UniProt P03372)
Assay: blockers of SRC-3 recruitment to ERα – biochemical, ELISA, streptavidin-HRP readout, orthogonal assay, confirmation (AID 1079)

Chain of Estrogen receptor (Homo sapiens) (P03372 whole entry, looked up): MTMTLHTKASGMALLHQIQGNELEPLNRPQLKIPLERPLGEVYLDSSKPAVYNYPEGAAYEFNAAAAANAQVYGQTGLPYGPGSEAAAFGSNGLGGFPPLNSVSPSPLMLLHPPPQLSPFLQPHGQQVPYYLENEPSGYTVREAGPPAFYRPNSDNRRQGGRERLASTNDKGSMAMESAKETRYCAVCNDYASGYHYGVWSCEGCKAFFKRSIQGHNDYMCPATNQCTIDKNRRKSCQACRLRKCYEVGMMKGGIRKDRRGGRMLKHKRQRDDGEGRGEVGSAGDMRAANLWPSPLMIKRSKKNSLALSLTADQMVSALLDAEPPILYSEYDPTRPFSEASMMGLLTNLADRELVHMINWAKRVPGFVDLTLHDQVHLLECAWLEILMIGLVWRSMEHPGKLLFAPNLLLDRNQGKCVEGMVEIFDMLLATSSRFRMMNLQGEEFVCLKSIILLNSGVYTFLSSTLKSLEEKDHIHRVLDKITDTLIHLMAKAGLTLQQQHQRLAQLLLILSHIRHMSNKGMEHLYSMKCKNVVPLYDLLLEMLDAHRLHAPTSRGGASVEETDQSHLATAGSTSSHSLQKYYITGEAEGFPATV

Row | SMILES | outcome
1 | N#Cc1ccc(N2CCN(C(=O)CCCCCn3c(=S)[nH]c4ccccc4c3=O)CC2)cc1 | inactive
2 | O=C(CCCCCCCn1c(=S)[nH]c2ccccc2c1=O)N1CCN(c2cccc(Cl)c2)CC1 | inactive
